Source: publication PMC7862700, “An all-to-all approach to the identification of sequence-specific readers for epigenetic DNA modifications on cytosine”

Legend:
Experiment in all cases: DAPPL (digital affinity profiling via proximity ligation, sequencing); 10 mM Tris-HCl pH 7.5, 50 mM NaCl, 1 mM DTT, 4% glycerol, room temperature, 30 min; GST-TFs on glutathione beads, 16-mer random dsDNA library, 0.1% formaldehyde crosslink after washing; high values mean tight binding
FEV = target: T1, FEV (Homo sapiens, UniProt Q99581 1-238); conditions: protein: recombinant; tags: N-terminal GST; dsDNA, one strand shown
T1 sequence: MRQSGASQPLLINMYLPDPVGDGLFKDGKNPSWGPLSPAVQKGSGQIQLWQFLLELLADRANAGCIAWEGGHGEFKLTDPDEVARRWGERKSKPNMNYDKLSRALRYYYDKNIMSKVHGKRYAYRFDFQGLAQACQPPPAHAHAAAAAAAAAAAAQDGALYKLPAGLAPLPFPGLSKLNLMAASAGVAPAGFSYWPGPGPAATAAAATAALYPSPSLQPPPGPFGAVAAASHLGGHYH
Outline: (§1)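 In yeast, human transcription factors were expressed with a GST fusion, then pulled down on glutathione beads and given DNA barcodes. Pooled with a tag-only sample, they were exposed to 200 nmole of a 16-mer random double-stranded DNA library (Tris/NaCl/DTT/glycerol buffer, room temperature, 30 min), washed, crosslinked with 0.1% formaldehyde, proximity-ligated using BsaI/T4 ligase for 1 h at 37 °C, PCR-amplified and read on an Illumina NextSeq500. Each hexamer's frequency of reads for a factor, divided by the matching frequency for the tag-only sample, gives the binding signal.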

ETV5 = ETV5 (Homo sapiens, UniProt P41161 1-510); conditions: protein: recombinant; tags: N-terminal GST; dsDNA, one strand shown
Outline: as §1

HSF1 = HSF1 (Homo sapiens, UniProt Q00613 1-529); conditions: protein: recombinant; tags: N-terminal GST; chain copies: 3; dsDNA, one strand shown
Outline: as §1

SPIC = target: T2, SPIC (Homo sapiens, UniProt Q8N5J4 1-248); conditions: protein: recombinant; tags: N-terminal GST; dsDNA, one strand shown
T2 sequence: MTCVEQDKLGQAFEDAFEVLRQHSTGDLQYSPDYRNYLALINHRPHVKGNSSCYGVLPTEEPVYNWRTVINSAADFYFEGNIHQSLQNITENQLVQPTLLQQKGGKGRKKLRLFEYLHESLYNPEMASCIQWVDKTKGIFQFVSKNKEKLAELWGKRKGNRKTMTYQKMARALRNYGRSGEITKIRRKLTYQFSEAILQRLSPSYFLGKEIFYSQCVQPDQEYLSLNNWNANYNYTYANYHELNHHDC
Outline: as §1

ELF4 = ELF4 (Homo sapiens, UniProt Q99607 1-663); conditions: protein: recombinant; tags: N-terminal GST; dsDNA, one strand shown
Outline: as §1

ELK4 = target: T3, ELK4 (Homo sapiens, UniProt P28324-2 1-405); conditions: protein: recombinant; tags: N-terminal GST; dsDNA, one strand shown
T3 sequence: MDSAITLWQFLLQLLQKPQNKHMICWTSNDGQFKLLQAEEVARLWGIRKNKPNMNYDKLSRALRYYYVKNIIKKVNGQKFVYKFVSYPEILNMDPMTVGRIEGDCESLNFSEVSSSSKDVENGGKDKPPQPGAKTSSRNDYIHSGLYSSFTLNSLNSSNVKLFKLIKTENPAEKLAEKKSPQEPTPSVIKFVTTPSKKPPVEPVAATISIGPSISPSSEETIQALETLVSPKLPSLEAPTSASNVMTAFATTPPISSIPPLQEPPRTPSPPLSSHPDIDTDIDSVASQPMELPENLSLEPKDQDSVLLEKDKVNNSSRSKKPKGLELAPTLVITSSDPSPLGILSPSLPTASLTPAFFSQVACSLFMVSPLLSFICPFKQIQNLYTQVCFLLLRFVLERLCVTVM
Outline: as §1

ELF3 = target: T4, ELF3 (Homo sapiens, UniProt P78545 1-371); conditions: protein: recombinant; tags: N-terminal GST; dsDNA, one strand shown
T4 sequence: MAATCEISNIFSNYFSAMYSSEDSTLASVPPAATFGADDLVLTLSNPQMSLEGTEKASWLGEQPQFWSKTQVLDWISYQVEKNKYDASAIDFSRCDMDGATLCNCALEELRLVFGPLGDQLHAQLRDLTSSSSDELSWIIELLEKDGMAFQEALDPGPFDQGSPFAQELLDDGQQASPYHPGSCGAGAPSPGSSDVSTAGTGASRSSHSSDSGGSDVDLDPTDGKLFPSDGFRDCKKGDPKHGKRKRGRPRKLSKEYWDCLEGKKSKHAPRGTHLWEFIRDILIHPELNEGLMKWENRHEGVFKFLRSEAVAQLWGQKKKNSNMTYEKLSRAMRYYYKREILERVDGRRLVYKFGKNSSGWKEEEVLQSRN
Outline: as §1

CRX = CRX (Homo sapiens, UniProt O43186 1-299); conditions: protein: recombinant; tags: N-terminal GST; dsDNA, one strand shown
Outline: as §1

ETV1 = ETV1 (Homo sapiens, UniProt P50549 1-477); conditions: protein: recombinant; tags: N-terminal GST; dsDNA, one strand shown
Outline: as §1

Chain of CRX (O43186 whole entry): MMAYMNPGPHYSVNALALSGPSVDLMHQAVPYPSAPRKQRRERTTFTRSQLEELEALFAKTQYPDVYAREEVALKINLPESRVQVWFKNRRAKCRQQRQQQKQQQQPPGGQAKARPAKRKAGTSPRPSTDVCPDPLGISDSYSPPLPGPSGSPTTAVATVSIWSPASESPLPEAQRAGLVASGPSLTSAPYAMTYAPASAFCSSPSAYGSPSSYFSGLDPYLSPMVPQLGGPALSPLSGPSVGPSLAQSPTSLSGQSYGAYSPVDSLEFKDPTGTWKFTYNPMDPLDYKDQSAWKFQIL
Chain of HSF1 (Q00613 whole entry): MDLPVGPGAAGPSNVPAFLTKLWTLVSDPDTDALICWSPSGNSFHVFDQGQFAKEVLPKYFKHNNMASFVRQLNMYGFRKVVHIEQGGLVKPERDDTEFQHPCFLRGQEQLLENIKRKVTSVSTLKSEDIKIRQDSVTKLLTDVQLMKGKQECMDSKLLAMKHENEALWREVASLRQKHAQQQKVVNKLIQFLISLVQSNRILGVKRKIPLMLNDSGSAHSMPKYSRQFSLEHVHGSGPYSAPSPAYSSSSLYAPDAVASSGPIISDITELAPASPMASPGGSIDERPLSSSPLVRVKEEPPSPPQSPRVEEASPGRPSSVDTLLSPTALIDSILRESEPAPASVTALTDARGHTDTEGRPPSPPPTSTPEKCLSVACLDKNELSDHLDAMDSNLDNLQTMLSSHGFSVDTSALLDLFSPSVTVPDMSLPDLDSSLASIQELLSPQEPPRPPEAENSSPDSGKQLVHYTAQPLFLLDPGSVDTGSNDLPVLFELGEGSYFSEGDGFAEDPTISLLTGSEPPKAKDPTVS
Chain of ELF4 (Q99607 whole entry): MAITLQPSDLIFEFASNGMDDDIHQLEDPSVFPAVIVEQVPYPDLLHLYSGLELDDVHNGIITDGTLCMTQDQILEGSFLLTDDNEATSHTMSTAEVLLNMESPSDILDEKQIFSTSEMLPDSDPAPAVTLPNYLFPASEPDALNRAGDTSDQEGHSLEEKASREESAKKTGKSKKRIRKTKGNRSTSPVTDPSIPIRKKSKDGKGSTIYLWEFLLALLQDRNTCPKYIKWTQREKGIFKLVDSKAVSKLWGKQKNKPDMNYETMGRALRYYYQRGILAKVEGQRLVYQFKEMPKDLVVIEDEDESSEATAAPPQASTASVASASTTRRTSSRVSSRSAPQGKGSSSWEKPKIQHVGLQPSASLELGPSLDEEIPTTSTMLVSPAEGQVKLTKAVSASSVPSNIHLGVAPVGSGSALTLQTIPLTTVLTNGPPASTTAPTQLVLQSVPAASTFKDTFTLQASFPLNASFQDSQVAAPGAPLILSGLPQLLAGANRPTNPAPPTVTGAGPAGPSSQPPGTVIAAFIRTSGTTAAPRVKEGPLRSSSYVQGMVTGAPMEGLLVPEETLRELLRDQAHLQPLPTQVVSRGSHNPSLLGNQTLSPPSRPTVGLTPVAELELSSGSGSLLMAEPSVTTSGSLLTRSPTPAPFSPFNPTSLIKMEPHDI
Chain of ETV1 (P50549 whole entry): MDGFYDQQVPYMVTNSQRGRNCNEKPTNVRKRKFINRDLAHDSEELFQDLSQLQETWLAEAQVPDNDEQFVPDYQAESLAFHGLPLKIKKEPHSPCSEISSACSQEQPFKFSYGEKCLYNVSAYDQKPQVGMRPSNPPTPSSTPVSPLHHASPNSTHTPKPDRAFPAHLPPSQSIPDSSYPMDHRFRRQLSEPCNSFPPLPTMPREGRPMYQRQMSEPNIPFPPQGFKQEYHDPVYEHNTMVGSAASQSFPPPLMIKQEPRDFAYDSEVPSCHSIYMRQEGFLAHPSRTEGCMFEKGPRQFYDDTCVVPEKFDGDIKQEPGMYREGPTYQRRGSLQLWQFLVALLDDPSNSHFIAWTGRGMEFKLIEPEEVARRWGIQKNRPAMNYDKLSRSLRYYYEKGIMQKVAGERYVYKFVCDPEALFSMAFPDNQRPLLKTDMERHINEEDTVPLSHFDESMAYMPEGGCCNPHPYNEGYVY
Chain of ETV5 (P41161 whole entry): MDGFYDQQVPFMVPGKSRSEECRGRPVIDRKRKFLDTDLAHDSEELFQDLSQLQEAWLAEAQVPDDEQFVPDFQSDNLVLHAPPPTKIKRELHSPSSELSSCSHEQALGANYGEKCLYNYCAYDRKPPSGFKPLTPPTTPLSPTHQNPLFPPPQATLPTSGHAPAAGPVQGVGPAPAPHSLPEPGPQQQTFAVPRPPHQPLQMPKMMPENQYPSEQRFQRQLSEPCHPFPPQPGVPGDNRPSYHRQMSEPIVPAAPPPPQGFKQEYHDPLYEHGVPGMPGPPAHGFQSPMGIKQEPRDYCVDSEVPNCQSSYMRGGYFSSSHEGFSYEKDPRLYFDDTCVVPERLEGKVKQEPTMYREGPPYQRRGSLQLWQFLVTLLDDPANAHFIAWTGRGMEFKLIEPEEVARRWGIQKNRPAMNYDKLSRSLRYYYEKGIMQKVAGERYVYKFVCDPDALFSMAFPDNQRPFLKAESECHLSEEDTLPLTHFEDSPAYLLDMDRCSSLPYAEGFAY

Sequence | binding signal (FEV) | binding signal (ETV5) | binding signal (HSF1) | binding signal (SPIC) | binding signal (ELF4) | binding signal (ELK4) | binding signal (ELF3) | binding signal (CRX) | binding signal (ETV1)
CTTGGC | 1.24 fold enrichment (6-mer frequency, TF over GST control) | 1.1 fold enrichment (6-mer frequency, TF over GST control) | 1.03 fold enrichment (6-mer frequency, TF over GST control) | 1.14 fold enrichment (6-mer frequency, TF over GST control) | 1.21 fold enrichment (6-mer frequency, TF over GST control) | 1.42 fold enrichment (6-mer frequency, TF over GST control) | 1.19 fold enrichment (6-mer frequency, TF over GST control) | 1.03 fold enrichment (6-mer frequency, TF over GST control) | 1.15 fold enrichment (6-mer frequency, TF over GST control)
TGCGCA | 1.14 fold enrichment (6-mer frequency, TF over GST control) | 1.12 fold enrichment (6-mer frequency, TF over GST control) | 1.07 fold enrichment (6-mer frequency, TF over GST control) | 1.15 fold enrichment (6-mer frequency, TF over GST control) | 1.09 fold enrichment (6-mer frequency, TF over GST control) | 1.12 fold enrichment (6-mer frequency, TF over GST control) | 1.06 fold enrichment (6-mer frequency, TF over GST control) |  | 1.07 fold enrichment (6-mer frequency, TF over GST control)
CGAACT | 1.16 fold enrichment (6-mer frequency, TF over GST control) | 1.19 fold enrichment (6-mer frequency, TF over GST control) | 1.48 fold enrichment (6-mer frequency, TF over GST control) | 1.01 fold enrichment (6-mer frequency, TF over GST control) | 1.12 fold enrichment (6-mer frequency, TF over GST control) | 1.15 fold enrichment (6-mer frequency, TF over GST control) | 1.02 fold enrichment (6-mer frequency, TF over GST control) | 1.05 fold enrichment (6-mer frequency, TF over GST control) | 1.1 fold enrichment (6-mer frequency, TF over GST control)
ATACGC | 1.05 fold enrichment (6-mer frequency, TF over GST control) | 1.13 fold enrichment (6-mer frequency, TF over GST control) | 1.04 fold enrichment (6-mer frequency, TF over GST control) | 1.08 fold enrichment (6-mer frequency, TF over GST control) | 1.18 fold enrichment (6-mer frequency, TF over GST control) | 1.08 fold enrichment (6-mer frequency, TF over GST control) | 1.13 fold enrichment (6-mer frequency, TF over GST control) | 1.12 fold enrichment (6-mer frequency, TF over GST control) | 1.18 fold enrichment (6-mer frequency, TF over GST control)
GATAAT |  | 1.05 fold enrichment (6-mer frequency, TF over GST control) | 1.98 fold enrichment (6-mer frequency, TF over GST control) | 1.27 fold enrichment (6-mer frequency, TF over GST control) | 1.1 fold enrichment (6-mer frequency, TF over GST control) | 1.09 fold enrichment (6-mer frequency, TF over GST control) |  | 2.88 fold enrichment (6-mer frequency, TF over GST control) | 1.14 fold enrichment (6-mer frequency, TF over GST control)
CGATCA | 1.04 fold enrichment (6-mer frequency, TF over GST control) | 1.03 fold enrichment (6-mer frequency, TF over GST control) | 1.22 fold enrichment (6-mer frequency, TF over GST control) | 1.06 fold enrichment (6-mer frequency, TF over GST control) | 1.06 fold enrichment (6-mer frequency, TF over GST control) | 1.07 fold enrichment (6-mer frequency, TF over GST control) | 1.07 fold enrichment (6-mer frequency, TF over GST control) | 1.16 fold enrichment (6-mer frequency, TF over GST control) | 1.04 fold enrichment (6-mer frequency, TF over GST control)
TCCCAA | 1.17 fold enrichment (6-mer frequency, TF over GST control) | 1.2 fold enrichment (6-mer frequency, TF over GST control) | 1.11 fold enrichment (6-mer frequency, TF over GST control) | 1.17 fold enrichment (6-mer frequency, TF over GST control) | 1.24 fold enrichment (6-mer frequency, TF over GST control) | 1.09 fold enrichment (6-mer frequency, TF over GST control) | 1.16 fold enrichment (6-mer frequency, TF over GST control) | 1.23 fold enrichment (6-mer frequency, TF over GST control) | 1.2 fold enrichment (6-mer frequency, TF over GST control)
